# Bioassay records as filed in PubChem.
# Hits are enriched below; roughly 3.5% of the tested compounds scored in any of these assays.
# FBW7 act = activators of human E3 ligase FBW7. AID 1259310. 650,000 compounds, 0.13% hits. normalized activity (activation), % at 26.1 µM. AlphaScreen FBW7–phospho-cyclin E peptide binding, activator screen; in the data active = normalized activity above about 1.9%;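 note: purified mutant Fbw7 with reduced substrate affinity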
# GPR151 ag = human GPR151 activation; PathHunter beta-arrestin GPR151 cells, luminescence; 650,000 compounds, 1% hits; Q8TDV0; AID 1508602; activation, % at 11.2 µM; in the data active = activation above about 4.9%;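 note: 0% = median of compound wells and 100% = cells with positive control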
# MITF primary = human MITF inhibition, primary screen; O75030; AlphaScreen MITF homodimerization, bead proximity signal; inhibition, % at 2.6 µM; 650,000 compounds, 0.91% hits; AID 1259374; in the data active = inhibition above about 50%;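 note: 0% = vehicle wells with protein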
# TEAD-YAP block = TEAD-YAP interaction inhibition; HEK-TIYL cells, TEAD-Gal4/YAP UAS-luciferase luminescence; inhibition, % at 9.12 µM; AID 1259422; 640,000 compounds, 1.4% hits; in the data active = inhibition above about 32%;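 note: 0% = median of test compound wells and 100% = reference inhibitor wells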
# GPR151 confirm = human GPR151 activation, confirmation screen; shares compounds with GPR151 ag; GPR151 PathHunter beta-arrestin cells, luminescence, 90 min; % of EA-reagent control over plate median; activation, % at 11.2 µM; 6,700 tested, under 10 active; AID 1508609;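 active = mean percent activation across replicates above the confirmation screen cutoff of 4.91%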
# GPR119 counter = activates human GPR119 in a GPR151 counter-screen; activation, % at 11.2 µM; shares compounds with GPR151 ag; 6,700 compounds, 0.3% hits; GPR119 PathHunter beta-arrestin cells, luminescence, 90 min; 0 = compound-well median, 100 = enzyme-acceptor control; AID 1508611;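 active = mean percent activation in the counterscreen above 29.09%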;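 note: counterscreen on off-target GPR119 to flag nonselective hits from the GPR151 activator screen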
# Numbers without * were called inactive; nt = no result given.
SMILES,FBW7 act,GPR151 ag,MITF primary,TEAD-YAP block,GPR151 confirm,GPR119 counter
COCC(=O)Nc1nc2ccc(OC)cc2s1,0,8.6*,4,-53,-2,-11
Cc1ccc(-c2csc3nnc(SCC(=O)NC(N)=O)n23)cc1,0,6.3*,7,1,3,-3
C/C(=N\NC(=O)CCc1ccccc1)c1ccc(Br)cc1,0,5.9*,1,1,1,6
CC(C)(C)C1=NN(CCC(=O)O)C(=O)c2cc3ccccc3n2C1,0,7.7*,-2,0,0,10
CCN(C(=O)CSc1nnc(-c2ccco2)o1)C1CCS(=O)(=O)C1 (stereo not drawn),0,12*,-3,-10,1,4
Cc1ccc(C2=NNC(c3ccncc3)S2)cc1 (stereo not drawn),0,-1,8,-12,nt,nt
COc1cc(CNc2ncn[nH]2)ccc1OCc1cccc(C)c1,0,5.1*,-11,-29,-1,-6
CC(C)(C)c1ccc(OCCN2C(=O)C(=O)c3ccccc32)cc1,0,5.4*,20,11,0,10
Cc1cc(NC(=O)CSc2nc3cc4c(cc3c(=O)n2Cc2ccc(C(=O)N3CCN(c5ccccc5)CC3)cc2)OCO4)n[nH]1,0,-1,0,-5,nt,nt
CN(C)C1=C(Cl)C(=O)N(c2ccc(Cl)cc2)C1=O,0,0,-10,7,nt,nt
COc1ncc(-c2cncc(-c3cccc(O)c3)n2)c(OC)n1,0,13*,7,-33,1,6
CCCOC(=O)CSC1=C(C#N)C(c2ccc3c(c2)OCO3)CC(=O)N1 (stereo not drawn),0,3,-2,1,nt,nt
COc1cc(N)cc2sc(NC(C)=O)nc12,0,1,4,-23,nt,nt
CCc1ccc(Nc2nc(N3CCCC3)nc(N3CCCC3)n2)cc1,0,4.9*,-4,-4,2,7
Cc1nccn1CCN(C)c1nc2nonc2nc1NCc1ccccc1,0,12*,7,2,0,2
CCOC(=O)CSc1nnc(-c2cccc(NC(=O)c3ccccc3Cl)c2)n1C,0,5.3*,6,0,1,1
Cc1cc(CNC2CCN(Cc3ccccc3)CC2)c(C)n1CC(C)C,0,6.8*,49,-2,1,13
O=C(N/N=C/c1cc(Cl)ccc1O)c1ccco1,0,0,-52,-48,nt,nt
COc1cc(NC(=S)N2CCC(C(N)=O)CC2)cc(OC)c1,0,7.5*,-12,5,0,-10
O=C1Nc2ccc([N+](=O)[O-])cc2C12NN=C(c1ccccc1)S2 (stereo not drawn),0,5.0*,9,-44,0,15
S=C(NCCCn1ccnc1)Nc1ccc(Br)cc1,0,5.1*,8,-5,-1,-8
COc1cccc(N2C(=O)/C(=C/c3ccc([N+](=O)[O-])cc3)C=C2c2ccccc2)c1,0,0,9,1,nt,nt
COc1ccc(C(=O)Nc2ccc(-c3csc(C)n3)cc2)c(OC)c1,0,-1,-10,-31,nt,nt
Cc1ccc(/C=N/NC(=O)c2nc3nc(C)cc(C)n3n2)cc1,0,-1,-7,-14,nt,nt
COc1ccccc1-c1ccc(=O)n(CC(=O)Nc2ccc(Br)cc2)n1,0,9.6*,-2,5,0,-5
SMILES,FBW7 act,GPR151 ag,MITF primary,TEAD-YAP block,GPR151 confirm,GPR119 counter
Cc1ccc(N2CC(=O)Nc3c(sc4nc(C)cc(C)c34)C2=O)cc1,0,2,-6,3,nt,nt
Cc1cc(=O)[nH]c(SCc2cccc(Oc3ccccc3)c2)n1,0,0,-7,-2,nt,nt
Cc1c(NC(=O)CCSc2ccc(Cl)cc2)c(=O)n(-c2ccccc2)n1C,0,5.2*,-1,4,-1,-12
Cc1n[nH]c(C)c1CCC(=O)N/N=C\c1ccc(C(C)(C)C)cc1,0,-1,-12,-21,nt,nt
N#Cc1c(-c2ccncc2)cc(-c2ccc(Cl)cc2)nc1N,0,5.4*,-11,-7,0,-2
CS(=O)(=O)c1ccc2nc(NC(=O)C3=COCCO3)sc2c1,0,-1,10,-13,nt,nt
